One sequence from paper PMC7862700, “An all-to-all approach to the identification of sequence-specific readers for epigenetic DNA modifications on cytosine” can be followed below.

Assay in all cases: DAPPL (digital affinity profiling via proximity ligation, sequencing); 10 mM Tris-HCl pH 7.5, 50 mM NaCl, 1 mM DTT, 4% glycerol, room temperature, 30 min; GST-TFs on glutathione beads, 16-mer random dsDNA library, 0.1% formaldehyde crosslink after washing; high values mean tight binding
Conditions in all cases: protein: recombinant; tags: N-terminal GST; dsDNA, one strand shown

For one experiment, the target named is T1, FLI1 (Homo sapiens, UniProt Q01543 1-452).
T1 sequence: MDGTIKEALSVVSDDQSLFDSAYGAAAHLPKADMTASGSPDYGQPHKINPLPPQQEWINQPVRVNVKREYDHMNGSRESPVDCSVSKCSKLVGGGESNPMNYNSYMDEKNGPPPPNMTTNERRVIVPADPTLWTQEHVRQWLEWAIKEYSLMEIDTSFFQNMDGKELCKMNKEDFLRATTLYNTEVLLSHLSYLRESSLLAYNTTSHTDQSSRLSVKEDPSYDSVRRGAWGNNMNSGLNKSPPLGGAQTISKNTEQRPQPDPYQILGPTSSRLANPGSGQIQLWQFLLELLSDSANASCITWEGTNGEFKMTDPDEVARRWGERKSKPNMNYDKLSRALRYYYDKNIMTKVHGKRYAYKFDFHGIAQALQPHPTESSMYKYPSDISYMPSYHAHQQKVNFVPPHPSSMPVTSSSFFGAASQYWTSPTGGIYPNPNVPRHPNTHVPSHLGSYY
Put shortly: (§1)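 After expression in yeast as GST fusions, human transcription factors were bound to glutathione beads, DNA-barcoded and mixed with a tag-only sample. The pools were incubated with 200 nmole of a 16-mer random double-stranded DNA library in Tris/NaCl/DTT/glycerol buffer (30 min, room temperature), washed and crosslinked with 0.1% formaldehyde. Proximity ligation with BsaI/T4 ligase ran for 1 h at 37 °C, before PCR amplification and sequencing on an Illumina NextSeq500. Binding signal is a hexamer's read frequency for a factor divided by its frequency for the tag-only sample.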

In another experiment the target is T2, ELK1 (Homo sapiens, UniProt P19419 1-428).
T2 sequence: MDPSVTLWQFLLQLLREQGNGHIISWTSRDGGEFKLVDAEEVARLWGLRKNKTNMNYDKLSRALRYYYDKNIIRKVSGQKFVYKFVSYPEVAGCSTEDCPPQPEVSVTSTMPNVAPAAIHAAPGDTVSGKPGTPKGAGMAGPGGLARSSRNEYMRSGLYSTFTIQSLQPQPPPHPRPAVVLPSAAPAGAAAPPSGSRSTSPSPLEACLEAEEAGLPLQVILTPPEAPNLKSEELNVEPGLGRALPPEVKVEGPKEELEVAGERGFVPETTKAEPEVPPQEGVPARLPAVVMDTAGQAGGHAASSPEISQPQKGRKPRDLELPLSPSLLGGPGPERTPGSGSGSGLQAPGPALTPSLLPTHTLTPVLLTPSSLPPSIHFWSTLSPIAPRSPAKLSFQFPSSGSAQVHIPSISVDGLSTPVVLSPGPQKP
Put shortly:
as §1

Another experiment deals with T3, GABPA (Homo sapiens, UniProt Q06546 1-454).
T3 sequence: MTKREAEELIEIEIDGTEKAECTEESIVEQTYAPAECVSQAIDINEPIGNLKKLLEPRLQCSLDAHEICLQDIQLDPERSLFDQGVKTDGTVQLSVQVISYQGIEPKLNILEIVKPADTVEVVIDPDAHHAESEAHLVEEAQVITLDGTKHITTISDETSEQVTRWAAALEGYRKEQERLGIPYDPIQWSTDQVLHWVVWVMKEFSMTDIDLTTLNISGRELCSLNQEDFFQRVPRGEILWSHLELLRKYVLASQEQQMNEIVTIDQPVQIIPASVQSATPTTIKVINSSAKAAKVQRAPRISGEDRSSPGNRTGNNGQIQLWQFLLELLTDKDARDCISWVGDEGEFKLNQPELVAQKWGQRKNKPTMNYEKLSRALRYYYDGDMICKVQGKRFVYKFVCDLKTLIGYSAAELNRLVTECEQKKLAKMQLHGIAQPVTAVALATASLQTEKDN
The essentials: as §1

For a further experiment, the target named is T4, ERG (Homo sapiens, UniProt P11308 1-479).
T4 sequence: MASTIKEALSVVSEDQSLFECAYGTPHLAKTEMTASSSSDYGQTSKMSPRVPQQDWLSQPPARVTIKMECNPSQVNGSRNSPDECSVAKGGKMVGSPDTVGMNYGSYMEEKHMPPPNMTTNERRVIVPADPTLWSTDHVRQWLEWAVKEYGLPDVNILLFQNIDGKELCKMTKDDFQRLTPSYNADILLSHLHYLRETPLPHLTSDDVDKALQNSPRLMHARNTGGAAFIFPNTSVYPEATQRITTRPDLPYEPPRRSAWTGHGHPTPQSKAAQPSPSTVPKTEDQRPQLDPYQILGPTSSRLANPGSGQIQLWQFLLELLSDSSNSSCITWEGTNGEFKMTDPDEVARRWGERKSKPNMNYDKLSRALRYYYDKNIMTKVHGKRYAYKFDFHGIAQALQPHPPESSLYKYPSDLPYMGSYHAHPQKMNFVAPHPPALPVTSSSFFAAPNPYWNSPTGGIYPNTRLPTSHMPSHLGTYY
The essentials:
as §1

In a further experiment the target is ELF1 (Homo sapiens, UniProt P32519 1-619). Put shortly: as §1
ELF1, sequence (P32519 whole entry): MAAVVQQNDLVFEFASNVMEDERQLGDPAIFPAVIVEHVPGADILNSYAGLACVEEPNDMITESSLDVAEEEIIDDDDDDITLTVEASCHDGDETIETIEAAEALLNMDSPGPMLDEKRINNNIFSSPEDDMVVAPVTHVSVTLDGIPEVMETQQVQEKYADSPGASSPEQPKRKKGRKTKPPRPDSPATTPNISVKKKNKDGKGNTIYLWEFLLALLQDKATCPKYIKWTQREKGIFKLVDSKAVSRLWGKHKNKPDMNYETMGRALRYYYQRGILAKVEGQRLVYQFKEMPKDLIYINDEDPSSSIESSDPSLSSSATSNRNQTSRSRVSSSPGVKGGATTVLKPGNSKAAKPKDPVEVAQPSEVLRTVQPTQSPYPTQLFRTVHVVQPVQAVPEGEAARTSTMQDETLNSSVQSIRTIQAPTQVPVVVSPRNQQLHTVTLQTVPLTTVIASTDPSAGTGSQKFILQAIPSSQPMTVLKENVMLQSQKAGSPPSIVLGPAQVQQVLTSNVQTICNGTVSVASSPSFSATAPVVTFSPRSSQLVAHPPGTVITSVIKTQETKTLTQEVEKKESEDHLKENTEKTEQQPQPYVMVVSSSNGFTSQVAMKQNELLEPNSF
A further experiment addresses T5, EHF (Homo sapiens, UniProt Q9NZC4 1-300).
T5 sequence: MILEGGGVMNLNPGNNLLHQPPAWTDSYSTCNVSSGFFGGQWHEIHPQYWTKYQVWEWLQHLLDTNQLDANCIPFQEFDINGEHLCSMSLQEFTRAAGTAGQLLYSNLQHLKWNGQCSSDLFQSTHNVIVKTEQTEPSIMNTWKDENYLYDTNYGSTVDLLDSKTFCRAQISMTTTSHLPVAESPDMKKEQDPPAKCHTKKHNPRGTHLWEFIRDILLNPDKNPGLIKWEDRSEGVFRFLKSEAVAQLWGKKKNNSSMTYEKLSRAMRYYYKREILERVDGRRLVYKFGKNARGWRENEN
Put shortly: as §1

The next experiment deals with SPI1 (Homo sapiens, UniProt P17947 1-270). The essentials: as §1
In a further experiment the target is SPIB (Homo sapiens, UniProt Q01892 1-262). The essentials: as §1
SPIB, sequence (Q01892 whole entry): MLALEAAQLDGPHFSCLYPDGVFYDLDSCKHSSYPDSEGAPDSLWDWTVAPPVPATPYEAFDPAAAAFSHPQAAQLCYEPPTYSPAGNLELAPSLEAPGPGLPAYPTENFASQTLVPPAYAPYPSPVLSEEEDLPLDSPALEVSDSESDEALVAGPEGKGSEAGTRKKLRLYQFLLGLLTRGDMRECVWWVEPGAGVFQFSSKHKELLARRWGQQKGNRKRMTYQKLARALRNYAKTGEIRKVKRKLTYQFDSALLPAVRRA
The next experiment concerns the target T6, ELK3 (Homo sapiens, UniProt P41970 1-407).
T6 sequence: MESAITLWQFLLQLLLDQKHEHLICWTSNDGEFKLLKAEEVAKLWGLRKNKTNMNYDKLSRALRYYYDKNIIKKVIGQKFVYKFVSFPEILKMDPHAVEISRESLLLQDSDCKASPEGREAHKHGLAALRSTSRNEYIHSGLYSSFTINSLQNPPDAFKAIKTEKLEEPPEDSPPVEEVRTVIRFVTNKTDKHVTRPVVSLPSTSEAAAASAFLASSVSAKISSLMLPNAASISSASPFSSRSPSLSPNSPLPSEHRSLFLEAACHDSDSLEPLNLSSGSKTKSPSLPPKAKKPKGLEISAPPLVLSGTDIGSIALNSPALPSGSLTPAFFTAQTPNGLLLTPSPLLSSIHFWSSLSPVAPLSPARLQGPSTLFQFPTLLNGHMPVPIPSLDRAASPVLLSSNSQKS
Put shortly:
as §1

Another experiment has as its target T7, FEV (Homo sapiens, UniProt Q99581 1-238).
T7 sequence: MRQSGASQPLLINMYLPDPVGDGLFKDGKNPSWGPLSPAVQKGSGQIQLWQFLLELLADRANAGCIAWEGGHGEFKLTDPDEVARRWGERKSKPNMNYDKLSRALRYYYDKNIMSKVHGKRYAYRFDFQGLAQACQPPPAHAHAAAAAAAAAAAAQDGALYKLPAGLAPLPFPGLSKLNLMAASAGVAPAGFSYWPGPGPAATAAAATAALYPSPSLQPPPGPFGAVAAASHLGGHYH
The essentials:
as §1

A further experiment addresses ETV5 (Homo sapiens, UniProt P41161 1-510). Put shortly: as §1
For the next experiment, the target named is T8, SPIC (Homo sapiens, UniProt Q8N5J4 1-248).
T8 sequence: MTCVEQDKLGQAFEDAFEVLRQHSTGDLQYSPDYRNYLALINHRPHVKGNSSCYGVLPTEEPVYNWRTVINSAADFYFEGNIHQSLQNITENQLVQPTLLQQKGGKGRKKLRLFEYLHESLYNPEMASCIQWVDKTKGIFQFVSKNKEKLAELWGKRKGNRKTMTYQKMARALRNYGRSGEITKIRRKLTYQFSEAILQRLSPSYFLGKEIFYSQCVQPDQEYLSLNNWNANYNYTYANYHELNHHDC
Put shortly:
as §1

A further experiment addresses ELF4 (Homo sapiens, UniProt Q99607 1-663). Put shortly: as §1
The next experiment concerns the target ETV1 (Homo sapiens, UniProt P50549 1-477). The essentials: as §1
The next experiment concerns the target T9, ERF (Homo sapiens, UniProt P50548 1-548).
T9 sequence: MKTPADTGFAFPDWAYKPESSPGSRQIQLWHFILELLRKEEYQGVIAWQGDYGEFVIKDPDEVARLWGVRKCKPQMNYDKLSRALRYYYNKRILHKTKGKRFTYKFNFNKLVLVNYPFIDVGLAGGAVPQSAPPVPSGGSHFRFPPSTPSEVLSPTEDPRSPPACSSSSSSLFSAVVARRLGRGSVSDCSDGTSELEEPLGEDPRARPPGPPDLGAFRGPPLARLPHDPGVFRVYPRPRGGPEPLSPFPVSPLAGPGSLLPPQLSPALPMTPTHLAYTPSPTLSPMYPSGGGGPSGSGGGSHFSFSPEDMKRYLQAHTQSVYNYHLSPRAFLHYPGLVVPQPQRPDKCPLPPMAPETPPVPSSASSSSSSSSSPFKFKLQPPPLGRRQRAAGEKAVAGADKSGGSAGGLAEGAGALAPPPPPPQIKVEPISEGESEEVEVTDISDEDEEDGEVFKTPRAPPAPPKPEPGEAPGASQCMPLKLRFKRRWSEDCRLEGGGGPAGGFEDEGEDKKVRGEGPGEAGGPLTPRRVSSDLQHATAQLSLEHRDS
Put shortly:
as §1

A further experiment concerns the target T10, ETV3L (Homo sapiens, UniProt Q6ZN32 1-361).
T10 sequence: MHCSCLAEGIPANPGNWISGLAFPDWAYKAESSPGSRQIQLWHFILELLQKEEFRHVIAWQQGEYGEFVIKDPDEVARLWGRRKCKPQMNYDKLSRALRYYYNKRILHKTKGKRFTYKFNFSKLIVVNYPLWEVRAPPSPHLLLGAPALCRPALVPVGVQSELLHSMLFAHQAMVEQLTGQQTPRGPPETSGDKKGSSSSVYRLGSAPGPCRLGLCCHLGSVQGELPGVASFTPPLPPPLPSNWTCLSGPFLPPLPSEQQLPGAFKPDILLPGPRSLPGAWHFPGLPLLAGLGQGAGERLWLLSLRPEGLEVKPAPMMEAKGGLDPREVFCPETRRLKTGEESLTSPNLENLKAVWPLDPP
Put shortly: as §1

The target in the next experiment is T11, ETS2 (Homo sapiens, UniProt P15036 1-469).
T11 sequence: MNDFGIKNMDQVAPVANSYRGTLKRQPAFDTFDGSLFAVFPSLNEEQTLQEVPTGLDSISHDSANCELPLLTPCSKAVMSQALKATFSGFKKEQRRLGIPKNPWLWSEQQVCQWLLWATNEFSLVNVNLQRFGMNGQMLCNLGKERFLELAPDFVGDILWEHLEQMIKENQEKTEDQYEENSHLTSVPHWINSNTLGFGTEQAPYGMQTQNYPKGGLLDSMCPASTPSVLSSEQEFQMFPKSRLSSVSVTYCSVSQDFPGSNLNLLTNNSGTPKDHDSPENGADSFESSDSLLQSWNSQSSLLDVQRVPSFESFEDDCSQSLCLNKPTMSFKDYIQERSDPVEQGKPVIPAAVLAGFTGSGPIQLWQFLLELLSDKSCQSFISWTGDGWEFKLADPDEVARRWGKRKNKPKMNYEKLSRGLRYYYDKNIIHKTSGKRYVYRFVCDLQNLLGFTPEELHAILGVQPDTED
Put shortly: as §1

Another experiment addresses T12, ELF5 (Homo sapiens, UniProt Q9UKW6-2 1-255).
T12 sequence: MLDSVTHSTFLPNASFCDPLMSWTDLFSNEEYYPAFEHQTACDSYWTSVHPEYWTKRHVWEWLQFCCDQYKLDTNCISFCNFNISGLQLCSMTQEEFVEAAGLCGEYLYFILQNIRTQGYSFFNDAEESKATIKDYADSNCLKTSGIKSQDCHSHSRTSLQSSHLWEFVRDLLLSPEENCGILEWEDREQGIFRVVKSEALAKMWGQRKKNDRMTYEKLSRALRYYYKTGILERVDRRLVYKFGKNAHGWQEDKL
The essentials:
as §1

For a further experiment, the target named is T13, ETV3 (Homo sapiens, UniProt P41162-2 1-143).
T13 sequence: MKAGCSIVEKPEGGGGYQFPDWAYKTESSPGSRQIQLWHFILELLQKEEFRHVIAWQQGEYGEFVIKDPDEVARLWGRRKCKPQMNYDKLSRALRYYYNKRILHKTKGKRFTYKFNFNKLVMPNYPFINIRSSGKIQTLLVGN
The essentials:
as §1

A further experiment concerns the target ETV6 (Homo sapiens, UniProt P41212 1-452). Put shortly:
as §1

ETV1, sequence (P50549 whole entry): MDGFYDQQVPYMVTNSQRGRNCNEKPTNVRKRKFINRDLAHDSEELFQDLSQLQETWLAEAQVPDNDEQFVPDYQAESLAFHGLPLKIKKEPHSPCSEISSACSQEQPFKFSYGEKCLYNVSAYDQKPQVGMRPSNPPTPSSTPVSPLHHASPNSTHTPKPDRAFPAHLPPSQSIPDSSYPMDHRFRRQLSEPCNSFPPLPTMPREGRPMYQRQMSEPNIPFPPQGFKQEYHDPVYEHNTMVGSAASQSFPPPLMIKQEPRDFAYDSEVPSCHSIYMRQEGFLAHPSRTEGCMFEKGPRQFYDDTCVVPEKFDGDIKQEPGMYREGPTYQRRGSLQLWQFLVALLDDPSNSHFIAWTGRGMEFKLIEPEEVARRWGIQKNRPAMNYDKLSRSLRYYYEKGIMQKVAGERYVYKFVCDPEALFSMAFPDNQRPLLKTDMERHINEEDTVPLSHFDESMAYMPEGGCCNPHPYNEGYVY
ETV6, sequence (P41212 whole entry): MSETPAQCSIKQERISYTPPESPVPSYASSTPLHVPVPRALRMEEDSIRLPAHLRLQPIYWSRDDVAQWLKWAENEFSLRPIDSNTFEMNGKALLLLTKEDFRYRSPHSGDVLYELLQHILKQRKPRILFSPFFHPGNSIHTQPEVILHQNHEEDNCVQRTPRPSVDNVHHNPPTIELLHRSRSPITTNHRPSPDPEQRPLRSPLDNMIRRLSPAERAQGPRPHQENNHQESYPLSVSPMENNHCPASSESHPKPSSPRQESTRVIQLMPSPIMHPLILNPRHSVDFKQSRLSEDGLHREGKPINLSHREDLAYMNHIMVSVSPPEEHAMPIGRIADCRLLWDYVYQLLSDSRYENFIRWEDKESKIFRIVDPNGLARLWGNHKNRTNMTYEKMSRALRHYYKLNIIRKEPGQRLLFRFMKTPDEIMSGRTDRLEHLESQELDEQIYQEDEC
ELF4, sequence (Q99607 whole entry): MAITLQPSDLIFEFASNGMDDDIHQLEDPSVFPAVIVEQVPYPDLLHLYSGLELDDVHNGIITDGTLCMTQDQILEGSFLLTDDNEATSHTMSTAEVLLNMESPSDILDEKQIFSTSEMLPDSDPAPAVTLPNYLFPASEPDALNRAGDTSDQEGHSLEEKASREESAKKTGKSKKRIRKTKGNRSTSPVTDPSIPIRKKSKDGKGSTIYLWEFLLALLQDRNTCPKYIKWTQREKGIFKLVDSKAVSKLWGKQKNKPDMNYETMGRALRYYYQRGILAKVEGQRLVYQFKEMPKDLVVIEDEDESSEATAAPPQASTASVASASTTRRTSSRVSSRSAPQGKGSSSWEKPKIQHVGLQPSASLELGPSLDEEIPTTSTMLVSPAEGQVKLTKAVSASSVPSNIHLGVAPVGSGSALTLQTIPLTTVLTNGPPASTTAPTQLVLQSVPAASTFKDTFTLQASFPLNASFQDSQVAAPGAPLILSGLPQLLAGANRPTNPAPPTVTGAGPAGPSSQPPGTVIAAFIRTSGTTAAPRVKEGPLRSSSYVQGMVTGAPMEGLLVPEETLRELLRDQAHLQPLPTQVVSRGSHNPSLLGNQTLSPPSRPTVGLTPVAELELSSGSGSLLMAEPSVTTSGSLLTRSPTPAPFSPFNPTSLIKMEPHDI
ETV5, sequence (P41161 whole entry): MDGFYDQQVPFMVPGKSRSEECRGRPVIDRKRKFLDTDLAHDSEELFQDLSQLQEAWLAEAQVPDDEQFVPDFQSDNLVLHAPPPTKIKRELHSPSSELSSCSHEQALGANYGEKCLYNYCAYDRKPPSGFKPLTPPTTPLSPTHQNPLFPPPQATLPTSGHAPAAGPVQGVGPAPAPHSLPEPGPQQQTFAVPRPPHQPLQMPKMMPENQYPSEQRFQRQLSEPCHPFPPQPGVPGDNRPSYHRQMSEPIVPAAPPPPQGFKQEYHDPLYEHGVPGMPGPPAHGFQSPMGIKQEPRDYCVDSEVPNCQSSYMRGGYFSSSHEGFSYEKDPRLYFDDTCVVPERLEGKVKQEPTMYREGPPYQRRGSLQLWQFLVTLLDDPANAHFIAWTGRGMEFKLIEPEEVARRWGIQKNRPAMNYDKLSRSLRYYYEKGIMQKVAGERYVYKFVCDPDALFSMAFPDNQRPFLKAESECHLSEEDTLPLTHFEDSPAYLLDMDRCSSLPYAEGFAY

Take ATGGTG: the binding signal with FLI1 is 1.17 fold enrichment (6-mer frequency, TF over GST control); with ELK1 it was 1.27 fold enrichment (6-mer frequency, TF over GST control); in the experiment with GABPA, 1.1 fold enrichment (6-mer frequency, TF over GST control); with ERG it was 1.19 fold enrichment (6-mer frequency, TF over GST control); in the experiment with ELF1, 1.13 fold enrichment (6-mer frequency, TF over GST control); in the experiment with EHF, 1.17 fold enrichment (6-mer frequency, TF over GST control). In addition, the binding signal with SPI1 is 1.07 fold enrichment (6-mer frequency, TF over GST control); with SPIB, 1.01 fold enrichment (6-mer frequency, TF over GST control); with ELK3, 1.02 fold enrichment (6-mer frequency, TF over GST control); in the experiment with FEV, 1.06 fold enrichment (6-mer frequency, TF over GST control); with ETV5 it was 1.18 fold enrichment (6-mer frequency, TF over GST control); with SPIC, 1.2 fold enrichment (6-mer frequency, TF over GST control). Besides, the binding signal with ELF4 is 1.14 fold enrichment (6-mer frequency, TF over GST control); in the experiment with ETV1, 1.11 fold enrichment (6-mer frequency, TF over GST control); with ERF it was 1.13 fold enrichment (6-mer frequency, TF over GST control); in the experiment with ETV3L, 1.04 fold enrichment (6-mer frequency, TF over GST control); with ETS2, 1.14 fold enrichment (6-mer frequency, TF over GST control); with ELF5, 1.02 fold enrichment (6-mer frequency, TF over GST control). For the same sequence, the binding signal with ETV3 was 1.04 fold enrichment (6-mer frequency, TF over GST control); with ETV6, 1.11 fold enrichment (6-mer frequency, TF over GST control).
